NS1 function inh: influenza NS1 inhibition; 270,000 tested, 0.4% active; Potency, µM (top dose mostly 46.1 µM), for inactives: at the top dose activity, positive = more growth; calls by dose curve; further: actives are rising curves; nearly all actives have a fitted effect of over 50% in size
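S. cerevisiae expressing influenza A NS1, grown in glucose, washed, then diluted 1:100 into pH 6.0 -URA galactose medium with 23 nl compound. Growth recovery read as OD600; NS1-free strain serves as control.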
Vaccinia Venus: inhibitors of vaccinia virus (Venus reporter). AID 720580. 330,000 tested, 0.46% active. Vaccinia virus Venus reporter expression, fluorescence. Potency, µM (doses to about 36.5 µM), without a hit: at the highest dose activity change, negative = inhibition, usual class: inhibitors; calls by dose curve; tested in A549 cells; further: on the % scale 0 is the no-effect control and ±100 the full control effect; nearly all actives have a fitted effect of over 30% in size
HCV inh: blocks hepatitis C virus; Potency, µM (doses to about 41.8 µM), for inactives: top-dose activity change, negative = inhibition, hits mostly inhibitors; 340,000 tested, 3.4% active; Huh7.5.1 HCVcc-Cre infection, luciferase reporter, 44 h; AID 651820; further: on the % scale 0 is the no-effect control and ±100 the full control effect
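Seed cells (1,000/well) for 4 h; treat with compound and infect with HCVcc-Cre, moi about 0.5. Incubate 44 h, then detect luciferase activity.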
Pf growth 48h: P. falciparum growth inhibition at 48 hours (one generation); P. falciparum luciferase growth in erythrocytes, 48 h; Potency, µM (series often up to 28.7 µM), inactives show at the highest dose activity change, negative = inhibition, most hits filed as inhibitors; 310,000 tested, 5.9% active; AID 504832; further: on the % scale 0 is the no-effect control and ±100 the full control effect
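Luciferase-expressing parasites in RBCs, 2% Hct / 0.1% parasitemia final; RPMI 1640 + 0.5% Albumax; 37 C, 5% CO2, one generation; luminescence read-out, lower signal = inhibition.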
Pf growth 96h: P. falciparum growth inhibition at 96 hours. P. falciparum luciferase reporter growth, 96 h. Potency, µM (top dose mostly 28.7 µM), without a hit: at the highest dose activity change, negative = inhibition, usual class: inhibitors. 320,000 tested, 6.9% active. AID 504834; further: on the % scale 0 is the no-effect control and ±100 the full control effect
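P. falciparum expressing integrated firefly luciferase grown in erythrocytes (2% hematocrit, 0.05% parasitemia final) with compounds for 96 hours at 37 C, 5% CO2. Growth inhibition read as loss of luminescence after adding luciferase detection reagent.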
VACV mCherry inh: vaccinia inhibition (mCherry reporter); Potency, µM (titrated, usually from 36.5 µM), inactives show top-dose activity change, negative = inhibition, most hits filed as inhibitors; Vaccinia virus mCherry reporter infection, fluorescence; 310,000 tested, 0.63% active; calls by dose curve; tested in A549 cells; further: on the % scale 0 is the no-effect control and ±100 the full control effect; nearly all actives have a fitted effect of over 35% in size
An asterisk follows results filed as active; i = inactive; ? = inconclusive; . = not tested or not shown; ! = not active in a repeat; [ ] = another dose, or the depositor's remark. Most compounds without a hit are left out; they make up all but 11% or so of the library. Unless noted, the call rests on the fitted dose curve; in most records, active means well fitted inhibition curve with a large enough effect; inconclusive means small, poorly fitted or top-dose-only effect, or another doubt; inactive means no such curve, though single readings can be large or run the other way. Potency means the concentration at half of the fitted maximal effect.

SMILES | NS1 function inh | Vaccinia Venus | HCV inh | Pf growth 48h | Pf growth 96h | VACV mCherry inh
CC(C)c1ccc(N2C(=O)[C@@H]3Cc4ccccc4CN3C2=O)cc1 | -3% | ? | -15% | -18% | . | 0%
C#CCOCCOCCOCCNc1nc(N2CCN(C(=O)CCCCCCCCCCNC(=O)Cn3cc(CCCCCN)nn3)CC2)nc(N2CCN(C(=O)CCCCCCCCCCNC(=O)[C@H]([C@@H](C)CC)n3cc(CCCCN=C(N)N)nn3)CC2)n1 | . | 5.6µM* | ? | 2.1µM* | 3.3µM* | ?
CC(C)(C)OC(=O)N1CCC(c2c(C(=O)N3CCN(c4ccccn4)CC3)cnn2-c2ccccc2)CC1 | . | -11% | . | . | . | -12%
Cc1cc(C(=O)C(=O)NC(C)C)c(C)n1-c1ccc([N+](=O)[O-])cc1 | 0% | -13% | 6% | 7.4µM* | ? | -14%
O=C1C(Nc2ccccc2)=C(NS(=O)(=O)c2ccccc2)C(=O)c2ccccc21 | 10% | -3% | 19% | 10µM* | 4.1µM* | i
O=C(Cc1cccs1)N1CCN(S(=O)(=O)c2ccccc2)CC1 | 4% | -5% | 3% | 14% | 13µM* | i
O=C(NC(=S)NC1CCN(Cc2ccccc2)CC1)c1ccc(F)cc1 | -4% | . | ? | . | ? | .
CC(=O)Nc1ccc(OCC(O)Cn2c3ccccc3c3ccccc32)c(C)c1 (stereo not given) | 2% | ? | ? | ? | 10µM* | ?
NC(=O)Cn1c(=O)n(C2CCCCC2)c(=O)c2c3c(sc21)CCCCC3 | 7% | -15% | 6% | ? | 2.3µM* | i
COc1ccc(-c2cc(C(=O)N3CCOCC3)c3ccccc3n2)cc1OC | . | -11% | 12% | ? | 20% | i
COc1ccccc1-c1nc(NCc2ccccc2)c2ccccc2n1 | . | -19% | . | . | . | ?
CCOC(=O)c1c(C)n(CCNC(C)=O)c2ccc(OC)cc12 | 2% | -10% | -8% | 10% | . | -11%
C=CCn1c2[n+](c3ccccc3c1=O)CCCCC2 | . | . | 11% | -14% | 45% | .
O=[N+]([O-])c1ccc(/C=C/c2ccc3cccc([N+](=O)[O-])c3n2)cc1 | 15% | -11% | -9% | 1% | -4% | -4%
CN1C(=O)C2(C(C#N)=C(N)N(c3ccc(Cl)cc3)C3=C2C(=O)CC(C)(C)C3)c2ccccc21 (stereo not given) | 1% | 6% | 7% | . | 13µM* | 0%
COc1ccccc1C(=O)Nc1ccc2nc3n(c(=O)c2c1)CCCC3 | -2% | . | -22% | ? | 0.52µM* | .
CCCCCCCC(=O)NNC(=O)Cc1ccccc1 | 20% | . | -1% | 26% | 54% | .
C#CCOCCOCCOCCNc1nc(N2CCN(C(=O)Cn3cc(CCCN=C(N)N)nn3)CC2)nc(N2CCN(C(=O)Cn3cc(CCCN=C(N)N)nn3)CC2)n1 | 12% | . | -4%[8.37 µM] | ? | 0.033µM* | .
Oc1ccc(C[C@H]2CNC(=S)N2CC2CCCN2C[C@H](Cc2ccc(O)cc2)N2C[C@H](Cc3ccccc3)N(CCc3ccccc3)C2=S)cc1 (stereo not given in full) | . | ? | 4.5µM* | . | . | ?
Nc1cc(-c2ccc(Cl)cc2)nn1S(=O)(=O)c1ccc(Cl)cc1 | 6% | ? | ? | . | 3.3µM* | -9%
CCCCN(C(=O)c1ccc(S(=O)(=O)N(C)C)cc1)c1ccccc1 | 4% | . | -2% | 13% | 7% | .
CC1CCCCN1C(=O)c1ccc2c(c1)N(Cc1cccc(Cl)c1)C(=O)c1ccccc1S2=O (stereo not given) | . | -13% | . | . | . | -1%
CC1CCN(C(=S)c2cn(Cc3ccccc3F)c3ccccc23)CC1 | -10% | -18% | ? | 7.4µM* | 13µM* | -11%
COc1ccc(CCNc2oc(Cc3cccc4ccccc34)nc2C#N)cc1OC | -40% | ? | 7.9µM* | 6.6µM* | ? | .
COc1cccc(/C=C2\SC(=S)N(CCCC(=O)N3CCCC3)C2=O)c1 | -20% | ? | ? | 13µM* | 4.1µM* | ?
COc1ccc(N2CCN(Cc3nc4c(c(=O)[nH]c(=O)n4C)n3Cc3ccc(C)cc3)CC2)cc1 | . | -6% | . | . | . | -13%
CC(C)(O)/C=C/C(=O)[C@](C)(O)C1[C@H](O)C[C@@]2(C)C3CC=C4C(C=C(O[C@@H]5O[C@H](CO)[C@@H](O)[C@H](O)[C@H]5O)C(=O)C4(C)C)[C@]3(C)C(=O)C[C@]12C (stereo not given in full) | . | -22% | 44% | . | . | i
CC(c1ccc(F)cc1)n1cc(S(=O)(=O)N2CCCC2)ccc1=O (stereo not given) | . | . | -14% | -6% | ? | .
O=C1NC(c2ccccc2)=C(c2nc3ccccc3s2)C(c2ccccc2)N1 (stereo not given) | 22% | -23% | ? | ? | 8.3µM* | -8%
